Measurements published in PubChem BioAssay AID489017 (The Scripps Research Institute Molecular Screening Center, 2010).
Calls of active or inactive are those of the source. No rule for the calls is given here.

Test system: Imidazoline I2 Central
Assay: receptor, enzyme and CYP inhibition profiling – biochemical, Ricerca HitProfilingScreen, CYP450, selectivity assay for S1P4 antagonist project, profiling panel (AID 489017)
Conditions: Ricerca receptor/enzyme binding panel plus CYP450, at 10 µM, hits give high values

In the case of `CCc1cccc(CC)c1NC(=O)c1ccc(-c2cc(Cl)ccc2Cl)o1`, the inhibition is reported as 8% (inactive).
